In PubChem BioAssay (NCATS):
Several values for one entry are separate records, joined by “and”; a condition that tells them apart may be missing. Identical values can stand only once. Records with an inconclusive call do not appear. Where a call stands in place of a potency, no number is given. Activity calls are given as the source filed them. Unless noted, the call rests on the fitted dose curve; in most records, active means well fitted curve in the direction sought with a large enough effect; inconclusive means small, poorly fitted or top-dose-only effect, or another doubt; inactive means no such curve, though single readings can be large; an effect the other way counts as inactive or inconclusive.

What was measured:
[1] = target: Vitamin D3 receptor (Homo sapiens) (UniProt P11473); experiment: qHTS assay for small molecule agonists of vitamin D receptor signaling (AID 588543; calls by dose curve)
Sequence of Vitamin D3 receptor (Homo sapiens) (P11473 whole entry, looked up): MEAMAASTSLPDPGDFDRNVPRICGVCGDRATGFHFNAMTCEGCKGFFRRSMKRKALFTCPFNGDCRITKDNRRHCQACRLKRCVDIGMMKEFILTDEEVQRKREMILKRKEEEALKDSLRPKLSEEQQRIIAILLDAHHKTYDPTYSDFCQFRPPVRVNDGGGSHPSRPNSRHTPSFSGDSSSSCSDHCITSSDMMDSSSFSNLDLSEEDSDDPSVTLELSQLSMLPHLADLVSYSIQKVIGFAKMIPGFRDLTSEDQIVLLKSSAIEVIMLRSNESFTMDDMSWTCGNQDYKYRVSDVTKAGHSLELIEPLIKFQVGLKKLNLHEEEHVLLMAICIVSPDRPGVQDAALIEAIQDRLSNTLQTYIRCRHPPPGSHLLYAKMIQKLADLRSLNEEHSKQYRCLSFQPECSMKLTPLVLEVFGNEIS
In short: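 Measured: β-lactamase reporter activity (CCF4, 405 nm excitation, 460/530 nm emission) in HEK293T VDR-UAS-bla cells after 16 h compound exposure at 37 °C. Normalization against 50 nM 1α,25-dihydroxyvitamin D3 and DMSO; Hill-fit EC50.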

[2] = qHTS assay for small molecule agonists of the antioxidant response element (ARE) signaling pathway (AID 651741; active means well fitted activation curve with a large enough effect in the signal ratio; the % refers to the signal ratio; further: potency means the concentration at half of the fitted maximal effect)
In short: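 Quantitative HTS in HepG2 cells stably expressing an ARE-beta-lactamase reporter; 16 h compound exposure at 37 C, followed by 2 h room-temperature incubation with LiveBLAzer B/G FRET substrate and fluorescence measurement.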

[3] = qHTS assay for small molecule activators of the nuclear factor-kappa B (NF-kB) signaling pathway (AID 651749; active means well fitted activation curve with a large enough effect in the signal ratio; the % refers to the signal ratio); conditions: NF-kB-bla ME-180 cells, beta-lactamase FRET ratio, 16 h; activation: stronger effect = higher value
In short: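 Readout: beta-lactamase reporter driven by an NF-kB response element, detected fluorescently as loss of FRET. Cells were the ME-180 line, treated 16 hr at 37C with pin-transferred compound.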

[4] = qHTS assay for environmental chemicals that activate the Aryl hydrocarbon Receptor (AhR) signaling pathway (AID 651777); conditions: 1A2-DRE human hepatoma cells, luciferase, 24 h; activation: stronger effect = higher value; further: nearly all actives have a fitted effect of over 15% in size
In short: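 Concentration–response screening used 1,200 1A2-DRE cells per well, 24 hr compound exposure (37 C, 5% CO2), and One-Glo luminescence as the AhR-driven CYP1A2 reporter signal.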

[5] = target: Peroxisome proliferator-activated receptor alpha (Homo sapiens) (UniProt Q07869); experiment: qHTS assay for small molecule agonists of the peroxisome proliferator-activated receptor alpha (PPARalpha) signaling pathway (AID 651778); conditions: PathHunter PPARalpha complementation, chemiluminescence, 6 h; stronger effect = higher value
Sequence of Peroxisome proliferator-activated receptor alpha (Homo sapiens) (Q07869 whole entry, looked up): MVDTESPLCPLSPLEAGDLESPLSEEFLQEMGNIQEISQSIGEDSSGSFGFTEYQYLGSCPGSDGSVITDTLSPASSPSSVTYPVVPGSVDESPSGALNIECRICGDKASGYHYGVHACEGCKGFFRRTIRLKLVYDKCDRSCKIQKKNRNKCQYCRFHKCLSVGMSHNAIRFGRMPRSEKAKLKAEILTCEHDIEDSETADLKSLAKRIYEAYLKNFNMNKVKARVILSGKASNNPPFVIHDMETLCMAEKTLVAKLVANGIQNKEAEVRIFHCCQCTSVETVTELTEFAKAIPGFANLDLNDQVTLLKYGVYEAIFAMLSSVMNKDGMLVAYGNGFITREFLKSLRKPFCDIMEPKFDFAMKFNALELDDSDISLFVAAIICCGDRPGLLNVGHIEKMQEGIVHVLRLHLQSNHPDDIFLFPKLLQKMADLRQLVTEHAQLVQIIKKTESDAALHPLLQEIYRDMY
In short: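 Chemiluminescence from complemented enzyme reported PPARalpha activation in cells after 6 hr of compound treatment at 37 C. The detection reagent was incubated for 60 min at room temperature, and compounds were scored as agonists.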

[6] = qHTS assay for cell viability of the p53RE-bla HCT-116 cell line (AID 743292); further: nearly all actives have a fitted effect of over 55% in size
In short: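 Compound-exposed HCT-116 (p53RE-bla) cells, 4,000 per well, were kept 16 h at 37 C following a 5 h preincubation. Cell number was estimated from total ATP by CellTiter-Glo luminescence read after 30 min at room temperature.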

[7] = target: Nuclear receptor subfamily 1 group I member 2 (Rattus norvegicus) (UniProt Q9R1A7); experiment: qHTS assay for small molecule activators of the rat pregnane X receptor (rPXR) signaling pathway (AID 651751; call rule not given here); conditions: rPXR reporter cells, luciferase (One-Glo), 24 h
Sequence of Nuclear receptor subfamily 1 group I member 2 (Rattus norvegicus) (Q9R1A7 whole entry, looked up): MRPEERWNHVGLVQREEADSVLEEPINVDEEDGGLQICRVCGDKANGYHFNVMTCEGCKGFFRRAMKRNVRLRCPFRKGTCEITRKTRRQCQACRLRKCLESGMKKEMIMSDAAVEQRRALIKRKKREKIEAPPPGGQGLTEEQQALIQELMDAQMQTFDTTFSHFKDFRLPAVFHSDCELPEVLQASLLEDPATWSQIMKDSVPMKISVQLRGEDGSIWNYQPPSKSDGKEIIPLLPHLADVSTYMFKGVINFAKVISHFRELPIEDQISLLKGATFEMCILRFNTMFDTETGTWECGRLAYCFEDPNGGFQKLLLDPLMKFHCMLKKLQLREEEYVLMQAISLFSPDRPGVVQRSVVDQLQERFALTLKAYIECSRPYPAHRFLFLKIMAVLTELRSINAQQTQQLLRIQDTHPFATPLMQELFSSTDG

[8] = target: Estrogen receptor (Homo sapiens) (UniProt P03372); experiment: qHTS assay for small molecule agonists of estrogen receptor alpha signaling (AID 588514; calls by dose curve; further: nearly all actives have a fitted effect of over 70% in size)
Sequence of Estrogen receptor (Homo sapiens) (P03372 whole entry, looked up): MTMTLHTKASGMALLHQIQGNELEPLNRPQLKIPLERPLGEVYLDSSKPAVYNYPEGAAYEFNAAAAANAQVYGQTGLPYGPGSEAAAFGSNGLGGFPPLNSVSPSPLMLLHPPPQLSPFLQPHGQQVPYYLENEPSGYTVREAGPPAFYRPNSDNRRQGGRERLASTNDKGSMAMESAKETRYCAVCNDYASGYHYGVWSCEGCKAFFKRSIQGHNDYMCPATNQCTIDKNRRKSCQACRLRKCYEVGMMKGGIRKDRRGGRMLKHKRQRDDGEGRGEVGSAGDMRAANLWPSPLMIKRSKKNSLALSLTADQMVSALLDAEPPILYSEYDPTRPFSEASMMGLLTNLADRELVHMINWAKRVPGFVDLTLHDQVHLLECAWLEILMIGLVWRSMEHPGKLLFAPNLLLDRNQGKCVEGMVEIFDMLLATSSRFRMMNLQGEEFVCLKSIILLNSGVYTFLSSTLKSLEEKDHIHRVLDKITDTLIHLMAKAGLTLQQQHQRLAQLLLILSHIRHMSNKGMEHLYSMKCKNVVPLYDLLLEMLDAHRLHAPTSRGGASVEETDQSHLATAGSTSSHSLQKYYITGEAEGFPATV
In short: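 Cells were plated at 5000/well, incubated 4 hrs at 37 C, dosed with compound titration series, incubated 18 hrs at 37 C, loaded with CCF4 dye for 2 hrs at RT, then fluorescence was read.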

[9] = target: Peroxisome proliferator-activated receptor delta (Homo sapiens) (UniProt Q03181); experiment: qHTS assay for small molecule agonists of peroxisome proliferator-activated receptor delta signaling (AID 588534; calls by dose curve)
Sequence of Peroxisome proliferator-activated receptor delta (Homo sapiens) (Q03181 whole entry, looked up): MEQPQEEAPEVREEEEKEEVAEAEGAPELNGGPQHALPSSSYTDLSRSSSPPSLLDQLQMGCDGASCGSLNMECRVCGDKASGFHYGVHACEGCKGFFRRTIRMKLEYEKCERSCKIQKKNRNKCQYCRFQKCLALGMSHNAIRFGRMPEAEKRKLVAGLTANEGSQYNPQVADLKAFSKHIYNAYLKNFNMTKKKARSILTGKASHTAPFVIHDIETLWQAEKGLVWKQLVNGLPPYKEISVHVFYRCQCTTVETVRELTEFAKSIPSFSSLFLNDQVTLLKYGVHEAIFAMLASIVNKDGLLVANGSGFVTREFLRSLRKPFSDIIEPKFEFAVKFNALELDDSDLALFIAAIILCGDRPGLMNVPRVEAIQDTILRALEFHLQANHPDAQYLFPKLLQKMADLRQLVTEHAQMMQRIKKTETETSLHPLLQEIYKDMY
In short: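 Fluorescence from CCF4 substrate cleavage by beta-lactamase reporter, read 2 hrs at RT, measured agonist activity. Compounds were tested with 18 hrs exposure at 37 C. Concentration-response data fitted to Hill equation.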

[10] = target: Peroxisome proliferator-activated receptor gamma (Homo sapiens) (UniProt P37231); experiment: qHTS assay for small molecule agonists of peroxisome proliferator-activated receptor gamma signaling (AID 588536; active means well fitted curve in the direction sought with a large enough effect in the signal ratio, with a control signal flat, not every such curve was filed as active; the % refers to the signal ratio)
Sequence of Peroxisome proliferator-activated receptor gamma (Homo sapiens) (P37231 whole entry, looked up): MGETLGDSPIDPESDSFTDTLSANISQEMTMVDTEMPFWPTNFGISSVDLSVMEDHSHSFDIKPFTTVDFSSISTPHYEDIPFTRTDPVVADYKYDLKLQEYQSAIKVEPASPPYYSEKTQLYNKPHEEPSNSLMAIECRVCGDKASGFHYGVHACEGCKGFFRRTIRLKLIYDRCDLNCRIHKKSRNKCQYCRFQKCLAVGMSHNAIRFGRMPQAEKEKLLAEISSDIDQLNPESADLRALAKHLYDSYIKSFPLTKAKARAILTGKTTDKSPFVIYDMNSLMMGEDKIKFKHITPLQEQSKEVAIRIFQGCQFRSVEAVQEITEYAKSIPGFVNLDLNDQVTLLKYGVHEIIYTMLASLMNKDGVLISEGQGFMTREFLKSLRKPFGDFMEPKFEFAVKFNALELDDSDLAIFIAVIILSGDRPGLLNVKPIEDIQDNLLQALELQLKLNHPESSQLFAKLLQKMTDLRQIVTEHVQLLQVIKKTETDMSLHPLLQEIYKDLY
In short: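 HEK293 UAS-bla reporter line, 1% charcoal/dextran FBS; titration, 16 h, 37 C; CCF4 loading 2 h RT; fluorescence 460/530 nm. Normalized to rosiglitazone 2 uM = 100%, DMSO = 0%.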

[11] = qHTS assay for small molecule agonists of retinoid X receptor alpha signaling (AID 588544; calls by dose curve); conditions: HEK293T RXRa-UAS-bla, beta-lactamase reporter, 18 h; 530 nm emission
[12] = target: Retinoic acid receptor RXR-alpha (Homo sapiens) (UniProt P19793); experiment: as above
Sequence of Retinoic acid receptor RXR-alpha (Homo sapiens) (P19793 whole entry, looked up): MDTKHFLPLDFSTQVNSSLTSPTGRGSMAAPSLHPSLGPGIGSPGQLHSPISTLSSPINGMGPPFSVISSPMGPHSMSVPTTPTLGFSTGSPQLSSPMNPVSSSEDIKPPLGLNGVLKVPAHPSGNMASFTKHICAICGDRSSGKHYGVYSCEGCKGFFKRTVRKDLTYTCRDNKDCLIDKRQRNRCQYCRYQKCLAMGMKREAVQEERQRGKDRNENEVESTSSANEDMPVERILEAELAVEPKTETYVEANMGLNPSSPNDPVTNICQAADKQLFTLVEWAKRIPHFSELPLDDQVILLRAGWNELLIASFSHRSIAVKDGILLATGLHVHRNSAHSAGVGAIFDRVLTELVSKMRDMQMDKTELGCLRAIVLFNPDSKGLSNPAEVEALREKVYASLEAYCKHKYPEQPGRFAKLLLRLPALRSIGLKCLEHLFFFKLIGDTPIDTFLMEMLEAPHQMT

[13] = target: Thyroid hormone receptor beta (Homo sapiens) (UniProt P10828); experiment: qHTS assay for small molecule agonists of thyroid hormone receptor beta signaling (AID 588545; calls by dose curve)
Sequence of Thyroid hormone receptor beta (Homo sapiens) (P10828 whole entry, looked up): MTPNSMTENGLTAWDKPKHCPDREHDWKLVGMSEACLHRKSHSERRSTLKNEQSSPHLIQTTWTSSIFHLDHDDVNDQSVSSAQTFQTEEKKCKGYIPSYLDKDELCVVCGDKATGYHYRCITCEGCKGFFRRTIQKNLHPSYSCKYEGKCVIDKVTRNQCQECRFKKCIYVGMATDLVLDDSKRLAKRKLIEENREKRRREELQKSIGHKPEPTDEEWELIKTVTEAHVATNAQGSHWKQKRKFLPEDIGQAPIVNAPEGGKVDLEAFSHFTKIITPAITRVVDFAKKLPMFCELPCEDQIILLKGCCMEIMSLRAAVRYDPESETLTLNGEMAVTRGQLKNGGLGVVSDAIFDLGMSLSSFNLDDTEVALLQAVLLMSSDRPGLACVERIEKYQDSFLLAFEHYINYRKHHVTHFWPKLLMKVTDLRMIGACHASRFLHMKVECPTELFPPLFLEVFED
In short: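 Compounds were tested as agonists in TR-UAS-bla-GripTite HEK 293 cells. After 18 hrs at 37 C, CCF4 substrate was added and fluorescence read after 2 hrs at room temperature.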

[14] = target: Thyroid hormone receptor beta (Homo sapiens) (UniProt P10828); experiment: qHTS assay for small molecule antagonists of thyroid hormone receptor beta signaling (AID 588547; active means well fitted inhibition curve with a large enough effect in the signal ratio, with a control signal flat, not every such curve was filed as active; the % refers to the signal ratio;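 further: cells stimulated with 0.4 nM T3 agonist during compound exposure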); conditions: TR-UAS-bla HEK293, beta-lactamase ratio, antagonist mode, 18 h
In short: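 Inhibition of T3-driven (0.4nM final) beta-lactamase reporter activity was measured over 0.59 nM to 92 uM compound after 18 h at 37 C. The cells were GripTite HEK293 TR-UAS-bla in charcoal/dextran-stripped serum, with CCF4 ratio read-out and IC50 from Hill fits.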

[15] = qHTS assay for small molecule agonists of the antioxidant response element (ARE) signaling pathway measured by Nrf2-dependant transcriptional activity (AID 720636; active means well fitted curve in the direction sought with a large enough effect in the repeat runs; an effect the other way counts as inactive or inconclusive;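 further: HepG2 cells with an ARE-driven luciferase reporter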)
In short: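 Attachment 6 hr at 37 C, then compound versus DMSO vehicle for 16 hr in ARE-luc HepG2 cells (1% dialyzed FBS); luminescence recorded 30 min after ONE-Glo addition at room temperature.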

[16] = target: DNA dC->dU-editing enzyme APOBEC-3G (Homo sapiens) (UniProt Q9HC16); experiment: qHTS for inhibitors of Vif-A3G interactions: Validation (AID 588379)
Sequence of DNA dC->dU-editing enzyme APOBEC-3G (Homo sapiens) (Q9HC16 whole entry, looked up): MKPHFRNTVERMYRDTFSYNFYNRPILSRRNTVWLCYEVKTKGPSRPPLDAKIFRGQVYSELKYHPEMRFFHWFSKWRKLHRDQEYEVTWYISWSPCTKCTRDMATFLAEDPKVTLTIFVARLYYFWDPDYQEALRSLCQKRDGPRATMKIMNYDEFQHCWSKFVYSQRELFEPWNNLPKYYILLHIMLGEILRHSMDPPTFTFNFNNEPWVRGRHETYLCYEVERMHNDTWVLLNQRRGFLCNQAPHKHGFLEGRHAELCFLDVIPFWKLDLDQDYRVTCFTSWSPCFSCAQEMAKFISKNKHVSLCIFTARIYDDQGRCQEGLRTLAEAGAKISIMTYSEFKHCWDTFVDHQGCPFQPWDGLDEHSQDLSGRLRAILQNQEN
In short: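 HeLa cells stably expressing Vif and A3G-eYFP, 700 cells/well, incubated overnight at 37 deg C, then exposed to compound overnight at 37 deg C. Inhibition of Vif-mediated degradation read as increased yellow fluorescence (Ex 488/Em 500-530) by laser-scanning cytometry.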

CP260 = experiment: qHTS profiling for inhibitors of Plasmodium falciparum proliferation (AID 504749); further: nearly all actives have a fitted effect of over 60% in size; further: potency means the concentration at half of the fitted maximal effect; conditions: P. falciparum in erythrocytes, SYBR Green DNA, 72 h; series mostly up to 28.7 µM
In short: (§1)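 Infected RBCs, 0.3% parasitemia/2.5% Hct final; cpd 72 h, 37 C, 5% CO2; lysis buffer with saponin/triton/SYBR Green I, o/n RT dark; FI 485/535; norm. to artemisinin (0.29 uM) and DMSO.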

GB4 = experiment: as above; conditions: P. falciparum in erythrocytes, SYBR Green DNA, 72 h; series mostly up to 28.7 µM
In short: as §1

W2 = experiment: as above; conditions: P. falciparum in erythrocytes, SYBR Green DNA, 72 h; series mostly up to 12.8 µM
In short: as §1

[17] = target: Cytochrome P450 2C19 (Homo sapiens) (UniProt P33261); experiment: qHTS Assay for Inhibitors and Substrates of Cytochrome P450 2C19 (AID 899); further: nearly all actives have a fitted effect of over 60% in size
Sequence of Cytochrome P450 2C19 (Homo sapiens) (P33261 whole entry, looked up): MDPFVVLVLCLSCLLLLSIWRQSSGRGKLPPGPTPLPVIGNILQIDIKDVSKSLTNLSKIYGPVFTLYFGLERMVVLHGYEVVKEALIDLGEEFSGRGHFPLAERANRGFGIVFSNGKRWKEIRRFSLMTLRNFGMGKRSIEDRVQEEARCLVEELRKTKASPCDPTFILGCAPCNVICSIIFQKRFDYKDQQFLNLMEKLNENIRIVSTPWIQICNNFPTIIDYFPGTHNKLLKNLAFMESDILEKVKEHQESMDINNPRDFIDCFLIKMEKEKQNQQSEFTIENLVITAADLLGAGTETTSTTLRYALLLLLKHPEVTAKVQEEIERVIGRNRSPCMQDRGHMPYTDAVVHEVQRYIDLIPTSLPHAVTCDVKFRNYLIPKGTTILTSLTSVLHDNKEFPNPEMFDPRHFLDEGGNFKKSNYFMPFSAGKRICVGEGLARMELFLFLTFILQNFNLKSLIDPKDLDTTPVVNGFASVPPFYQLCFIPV
In short: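 Reactions contain 5nM enzyme, 10uM Luciferin-H EGE (KM) and 50mM KPO4; compound preincubates 10 min at 37C, NADPH regeneration starts turnover for 60 min. Luminescence after detection reagent gives activity.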

For `CCc1cccc(C)c1N(C(=O)CCl)C(C)COC` (stereo unspecified), the outcome [1] was “inactive”, the Potency [2] was 24.3 µM (active) and the activation [3] was -1.58% (inactive). The activation [4] was -0.315% (inactive), the max response [5] was -0.424% (inactive) and the Potency [6] was “inactive”. The max response [7] was 14% (inactive).

With `CC(C)OC(=O)Nc1cccc(Cl)c1` the Potency [8] was “inactive”, the outcome [9] was “inactive” and the outcome [10] was “inactive”. The outcome [1] was “inactive”, the max response [11] was -7.86% and the Potency [12] was “inactive”. The outcome [13] was “inactive”, the activity change % (negative = inhibition) [14] was 12.8% (inactive) and the Potency [2] was “inactive”. For the same compound, the activation [3] was 0.165% (inactive) and the max response [5] was -1.91% (inactive).

With `N#Cc1c(Cl)cccc1Cl` the Potency [8] was “inactive”, the outcome [9] was “inactive” and the outcome [10] was “inactive”. For the same compound, the max response [11] was -4.43%, the Potency [12] was “inactive” and the outcome [13] was “inactive”. For the same compound, the activity change % (negative = inhibition) [14] was -4.17% (inactive), the Potency [2] was “inactive” and the activation [3] was -0.285% (inactive). The activation [4] was -0.167% (inactive), the outcome [15] was “inactive” and the max response [7] was 2.13% (inactive).

For `O=C1CC2OCC=C3CN4CC[C@]56c7ccccc7N1[C@H]5[C@H]2C3C[C@H]46` (stereo partly specified), the outcome [16] was “inactive”.

In the case of `CC[C@@H]1CN2CC[C@@H]1C[C@H]2[C@H](O)c1ccnc2ccc(OC)cc12`, the outcome [16] is reported as “inactive”.

With `COc1cc2c(cc1OC)[C@@]13CCN4CC5=CCOC6CC(=O)N2C1[C@H]6[C@@H]5C[C@@H]43` (stereo partly specified) the Potency (CP260) was “inactive”, the Potency (GB4) was “inactive” and the Potency (W2) was “inactive”.

With `CNC(C)[C@@H](O)c1ccccc1` (stereo partly specified) the Potency (CP260) was “inactive” and the Potency (GB4) was “inactive”.

With `COc1cc2c(c(OC)c1OC)-c1ccc(O)c(=O)cc1[C@@H](NC(C)=O)CC2` the Potency [17] was “inactive”.

For `CCCCCCCCCc1ccc(O)cc1`, the outcome [9] was “inactive”, the outcome [10] was “inactive” and the outcome [1] was “inactive”. For the same compound, the max response [11] was -5.72%, the Potency [12] was “inactive” and the outcome [13] was “inactive”. For the same compound, the activity change % (negative = inhibition) [14] was 4.44% (inactive), the Potency [2] was 75 µM (active) and 30.6 µM (active) and the activation [3] was 1.31% (inactive). The activation [4] was 10.9% (inactive) and 1.36% (inactive), the max response [5] was 6.94% (inactive) and 6.09% (inactive) and the outcome [15] was “inactive”. For the same compound, the max response [7] was -1.03% (inactive) and 0.419% (inactive).

With `CCCCSP(=O)(SCCCC)SCCCC` the outcome [9] was “inactive”, the outcome [10] was “inactive” and the outcome [1] was “inactive”. For the same compound, the outcome [13] was “inactive”, the activity change % (negative = inhibition) [14] was -17.4% (inactive) and the activation [4] was -2.91% (inactive). The outcome [15] was “inactive”.

With `CCC(C)C1O[C@]2(C=CC1C)CC1CC(C/C=C(\C)[C@H](OC3CC(OC)C(O[C@H]4CC(OC)[C@@H](O)C(C)O4)C(C)O3)[C@@H](C)/C=C/C=C3\COC4C(O)C(C)=C[C@H](C(=O)O1)[C@@]34O)O2` (stereo partly specified) the Potency (GB4) was 13.5 µM (active) and the Potency (W2) was 4.78 µM (active).

With `C=C[C@H]1CN2CCC1C[C@@H]2C(O)c1ccnc2ccccc12` (stereo partly specified) the outcome [16] was “inactive”.

With `CC([C@H](O)c1ccccc1)N(C)C` (stereo partly specified) the Potency (CP260) was “inactive” and the Potency (W2) was 6.75 µM (active).

In the case of `CCC(=O)Nc1ccc(Cl)c(Cl)c1`, the outcome [10] is reported as “inactive”, the max response [11] is reported as 4.16% and the Potency [12] is reported as “inactive”. The outcome [13] was “inactive”, the activation [4] was 4.76% (inactive) and the outcome [15] was “inactive”. For the same compound, the Potency [6] was “inactive” and the max response [7] was 6.65% (inactive).

For `O=c1ccc2cc(O[C@H]3O[C@@H](CO)[C@@H](O)[C@@H](O)[C@@H]3O)c(O)cc2o1`, the Potency (CP260) was “inactive”, the Potency (GB4) was “inactive” and the Potency (W2) was “inactive”.

For `CCS(=O)CCSP(=O)(OC)OC` (stereo unspecified), the Potency [8] was “inactive”, the outcome [9] was “inactive” and the outcome [10] was “inactive”. For the same compound, the outcome [1] was “inactive”, the max response [11] was -13.5% and the Potency [12] was “inactive”. For the same compound, the outcome [13] was “inactive”, the activity change % (negative = inhibition) [14] was -3.19% (inactive) and the Potency [2] was “inactive”. For the same compound, the activation [3] was -0.59% (inactive), the activation [4] was -0.491% (inactive) and the max response [5] was -0.0185% (inactive). For the same compound, the outcome [15] was “inactive”, the Potency [6] was “inactive” and the max response [7] was -2.51% (inactive).

With `COP(N)(=O)SC` (stereo unspecified) the Potency [8] was “inactive”, the outcome [9] was “inactive” and the outcome [10] was “inactive”. The max response [11] was -14.8% and -10.1%, the Potency [12] was “inactive” and the outcome [13] was “inactive”. The activity change % (negative = inhibition) [14] was 12.1% (inactive) and -8.42% (inactive), the Potency [2] was “inactive” and the activation [3] was 0.304% (inactive) and 1.6% (inactive). The activation [4] was -0.0851% (inactive) and 1.26% (inactive), the max response [5] was -4.83% (inactive) and -1.06% (inactive) and the outcome [15] was “inactive”. The Potency [6] was “inactive” and the max response [7] was -2.32% (inactive) and -2.07% (inactive).

For `CC(C)(C)[C@]1(O)C[C@@H]2OC(=O)C[C@@]23C(=O)O[C@@H]2OC(=O)[C@H](O)[C@]213`, the outcome [16] was “inactive”.

In the case of `O=C1C(Cl)=C(Cl)C(=O)C(Cl)=C1Cl`, the Potency [2] is reported as 26.6 µM (active), the max response [5] is reported as -6.11% (inactive) and the max response [7] is reported as -2.19% (inactive).

For `CCN1C[C@@]2(COC(=O)c3ccccc3N3C(=O)CC(C)C3=O)CC[C@H](OC)[C@]34C5C[C@@H]6[C@@H](OC)C[C@@](O)(C5[C@H]6OC)[C@@](O)(C13)[C@@H](OC)C24` (stereo partly specified), the outcome [16] was “inactive”.

With `CC(C)(O)[C@@H]1C2OC(=O)[C@@H]1[C@]1(O)C[C@H]3O[C@]34C(=O)O[C@H]2[C@]14C` the outcome [16] was “inactive”.

With `C[N+]1=Cc2cc3c(cc2CC1)OCO3` the Potency [17] was “inactive” and the outcome [16] was “inactive”.
